Calls of active or inactive are those of the source.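 The calls were made as follows: active = inhibition above 50%; inactive = the rest.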
Test: human hepatoma cell viability loss – ATP luminescence, cytotoxicity control for P. falciparum antimalarial project, primary screen (AID 2303);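 also: 0% = DMSO wells and 100% = digitonin-killed cells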
Conditions: HepG2 viability, 24-48 h, at 10 µM, hits give high values

Compound | inhibition
CC(=O)C=C1CC(=O)N(C[C@@H](O)[C@H]2O[C@@H]3OC(C)(C)O[C@@H]3[C@H]2O)c2ccccc2N1 | -8% (inactive)
O=C(Nc1cccc(-c2ccc(-c3nc4ccc(C(F)(F)F)cc4[nH]3)cc2)c1)c1ccoc1 | 76% (active)
Cc1cc(C2CCN(CCCCNC(=O)c3ccc(-c4ccc(C#N)cc4)cc3)CC2)c(C)cc1O | 27% (inactive)
CNC(=O)CSc1nnc(-c2ccc(C)cc2)c(-c2ccc(C)cc2)n1 | 2% (inactive)
CCN(CC)CCN(CCN(CC)CC)c1ccc(-c2nc3cc(Cl)c(Cl)cc3[nH]2)cc1 | 9% (inactive)
CN(C)CCOc1ccc(/C(=C(/CCCn2ccnc2)c2ccccc2)c2ccc(O)cc2)cc1 | 13% (inactive)
CC(C)c1ccc(Nc2nc(NCCc3cnc[nH]3)nc(NCc3ccccc3)n2)cc1 | 1% (inactive)
Cc1ccc(Oc2ccc(NC(=O)CNc3ccccc3N3CCCC3=O)cc2)cc1 | 14% (inactive)
CC1(C)N=C(N)N=C(N)N1OCCc1ccccc1 | 70% (active)
OC(COCc1ccc(-c2ccccc2)cc1)CN1CCCCC1 (configuration not stated) | 13% (inactive)
COc1ccc(-c2csc(NC(=O)CCC(=O)O)n2)cc1OC | 63% (active)
CCCC(=O)Nc1ccc(OCCCN(Cc2ccccc2F)c2ccc(C#N)c(C(F)(F)F)c2)cc1 | 7% (inactive)
Cc1cccc2[nH]c(-c3ccc(-c4ccc(CNCc5ccc(CN)cc5)cc4)cc3)nc12 | 14% (inactive)
NC(N)=NC(=O)Nc1ccc(Cl)c(Cl)c1 | 29% (inactive)
COCCNCc1cccc(-c2ccccc2CN(C(=O)c2ccc3c(c2)OCO3)c2ccc(OC)cc2)c1 | 6% (inactive)
FC(F)(F)c1cccnc1N1CCC(Nc2nc3ccc(Cl)cc3[nH]2)CC1 | 32% (inactive)
c1ccc2c(Nc3ccc(Cc4ccc(Nc5c6ccccc6nc6ccccc56)cc4)cc3)c3ccccc3nc2c1 | 93% (active)
COc1cc(F)c2nccc([C@@H](O)CN3CC[C@H](NCc4ccc5c(n4)NC(=O)CS5)[C@H](F)C3)c2c1 | 32% (inactive)
COc1ccc(-c2nc(-c3ccc([N+](=O)[O-])cc3)no2)cc1OC | 14% (inactive)

Compound | inhibition
N#Cc1ccc(-c2ccc(C(=O)NCCCCN3CCC(c4ccc5c(c4OCC(N)=O)CCCC5)CC3)cc2)cc1 | 21% (inactive)
CC1CN(CC(O)Cn2c3ccc(Br)cc3c3cc(Br)ccc32)CC(C)O1 (configuration not stated) | -1% (inactive)
N#Cc1cccc(C(=O)Nc2cccc(-c3cccc(CN4CCNCC4)c3)c2)c1 | 37% (inactive)
COCCNCc1cccc(C#Cc2cc3ncnc(Nc4ccc(OCc5cccc(F)c5)c(Cl)c4)c3s2)n1 | 35% (inactive)
Cc1cccc(-c2ccc3c(c2)CC(NCc2cccc(-n4ccnc4)c2)C3)c1 (configuration not stated) | 11% (inactive)
Nc1nc(N)c2c(ccc3c2ccn3Cc2ccccc2)n1 | 64% (active)
COc1ccc(-c2cccc(NC(=O)c3cccc(Cl)c3)c2)cc1CN1CCC(O)CC1 | 38% (inactive)
Cc1cccc2[nH]c(-c3ccc(-c4cccc(CNCc5ccccc5)c4)cc3)nc12 | 3% (inactive)
FC(F)(F)c1ccc2nc(-c3ccc(-c4cccc(CN5CCC(CCN6CCCCC6)CC5)c4)cc3)[nH]c2c1 | 100% (active)
CN1CCC(C(=O)Nc2ccc(-c3ccc(-c4nc5ccccc5[nH]4)s3)cc2)CC1 | 30% (inactive)
COc1ccc(Nc2nccc(NCC(O)c3ccc(C(F)(F)F)cc3)n2)cc1 (configuration not stated) | 6% (inactive)
CC(C)Cc1cn(-c2nc(-c3nc4ccccc4[nH]3)cs2)c2ccncc12 | 34% (inactive)
CC1=C(C(=O)Nc2cc3cn[nH]c3cc2F)C(c2cccc(O)c2F)CC(=O)N1 (configuration not stated) | 1% (inactive)
O=C(Nc1ccccc1)c1ccc(N2CCC(COc3cccc(C(F)(F)F)c3)CC2)nc1 | 11% (inactive)
CN(C)c1nc2cc(-n3cnc4cc(-c5ccc(Cl)cc5)sc4c3=O)ccc2n1CCCN1CCCC1 | 99% (active)
O=C(NCC1CCC(C(=O)O)CC1)c1ccc(/C=C/C(=O)N2CCc3ccccc3C2c2ccc3c(c2)OCO3)cc1 (configuration not stated) | 66% (active)
COc1ccc(CN(C)CCCOc2ccc(NC(=O)C=Cc3ccc(C(C)(C)C)cc3)cc2)cc1OC | 14% (inactive)
CC(C)CCCC(C)NC[C@@H](O)[C@H](Cc1ccccc1)NC(=O)c1cc(N2CCCC2=O)cc(N(c2ccccc2)S(C)(=O)=O)c1 (some centres not stated) | 17% (inactive)

From PubChem BioAssay
